Test results reported in PubChem BioAssay AID1159580 (chemical genetic matrix, 2015).
Out of some 5,500 compounds screened, about 2,000 (36%) were called active. Roughly 18% stayed inconclusive and do not appear here. Rule as the data show it: active = normalized growth mostly below about 0.91 (no sharp cut-off); inconclusive = no clear call, values can overlap the other calls; inactive = mostly above about 0.92. The list shows a part of the results.

Assay: chemical genetic growth profiling, strain panel (AID 1159580);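 also: tested at 20 µM; growth read once vehicle control cultures reached saturation at 30 °C; 1 = growth at the plate median or of vehicle wells; lower values mean less growth of the strain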
Conditions: growth OD

Measured: normalized growth

Oc1cc(O)c2c(c1)O[C@H](c1ccc(O)c(O)c1)[C@@H](O)C2
inactive: S. cerevisiae deletion strains, locus YJR066W, strain TOR1, stronger effect = lower value 0.927 | S. cerevisiae deletion strains, locus YJR075W, strain HOC1, stronger effect = lower value 1 | S. cerevisiae deletion strains, locus YKL009W, strain mrt4, stronger effect = lower value 0.991 | S. cerevisiae deletion strains, locus YKL068W, stronger effect = lower value 0.977 | S. cerevisiae deletion strains, locus YKL085W, strain MDH1 (second series), stronger effect = lower value 0.981 | S. cerevisiae deletion strains, locus YKL085W, strain MDH1, stronger effect = lower value 0.981 | S. cerevisiae deletion strains, locus YKL160W, strain elf1, stronger effect = lower value 1.02 | S. cerevisiae deletion strains, locus YKR001C, strain vps1, stronger effect = lower value 1.03 | S. cerevisiae deletion strains, locus YKR026C, strain gcn3, stronger effect = lower value 0.973 | S. cerevisiae deletion strains, locus YKR091W, strain srl3, stronger effect = lower value 1.01 | S. cerevisiae deletion strains, locus YLL001W, strain dnm1, stronger effect = lower value 1.01 | S. cerevisiae deletion strains, locus YLL026W, stronger effect = lower value 1 | S. cerevisiae deletion strains, locus YLL041C, strain sdh2, stronger effect = lower value 1.01 | S. cerevisiae deletion strains, locus YLR027C, strain aat2, stronger effect = lower value 1.02 | S. cerevisiae deletion strains, locus YLR039C, strain RIC1, stronger effect = lower value 0.919 | S. cerevisiae deletion strains, locus YLR058C, strain SHM2, stronger effect = lower value 0.973 | S. cerevisiae deletion strains, locus YLR102C, strain apc9, stronger effect = lower value 0.985 | S. cerevisiae deletion strains, locus YLR113W, strain HOG1, stronger effect = lower value 0.987 | S. cerevisiae deletion strains, locus YLR221C, strain rsa3, stronger effect = lower value 1.02 | S. cerevisiae deletion strains, locus YLR258W, strain gsy2, stronger effect = lower value 1 | S. cerevisiae deletion strains, locus YLR262C, strain YPT6 (second series), stronger effect = lower value 1.02 | S. cerevisiae deletion strains, locus YLR262C, strain YPT6, stronger effect = lower value 0.945 | S. cerevisiae deletion strains, locus YLR268W, strain sec22, stronger effect = lower value 1.02 | S. cerevisiae deletion strains, locus YLR320W, strain mms22, stronger effect = lower value 1.01 | S. cerevisiae deletion strains, locus YLR330W, strain CHS5, stronger effect = lower value 1 | S. cerevisiae deletion strains, locus YLR342W, strain FKS1 (second series), stronger effect = lower value 1.02 | S. cerevisiae deletion strains, locus YLR342W, strain FKS1, stronger effect = lower value 1.01 | S. cerevisiae deletion strains, locus YLR357W, strain rsc2, stronger effect = lower value 0.987 | S. cerevisiae deletion strains, locus YLR370C, strain arc18, stronger effect = lower value 1.01 | S. cerevisiae deletion strains, locus YLR371W, strain rom2, stronger effect = lower value 1.01 | S. cerevisiae deletion strains, locus YLR384C, strain iki3, stronger effect = lower value 0.997 | S. cerevisiae deletion strains, locus YLR418C, strain cdc73, stronger effect = lower value 0.965 | S. cerevisiae deletion strains, locus YML016C, strain PPZ1, stronger effect = lower value 0.999 | S. cerevisiae deletion strains, locus YML032C, strain rad52, stronger effect = lower value 0.947 | S. cerevisiae deletion strains, locus YML120C, strain ndi1, stronger effect = lower value 1.01 | S. cerevisiae deletion strains, locus YML124C, strain tub3, stronger effect = lower value 0.985 | S. cerevisiae deletion strains, locus YMR058W, strain fet3, stronger effect = lower value 1.02 | S. cerevisiae deletion strains, locus YMR078C, strain ctf18, stronger effect = lower value 0.984 | S. cerevisiae deletion strains, locus YMR125W, strain sto1, stronger effect = lower value 1.01 | S. cerevisiae deletion strains, locus YMR129W, stronger effect = lower value 1.02 | S. cerevisiae deletion strains, locus YMR205C, strain PFK2, stronger effect = lower value 1 | S. cerevisiae deletion strains, locus YMR223W, strain ubp8, stronger effect = lower value 0.972 | S. cerevisiae deletion strains, locus YMR231W, strain pep5, stronger effect = lower value 1 | S. cerevisiae deletion strains, locus YMR263W, strain SAP30, stronger effect = lower value 0.993 | S. cerevisiae deletion strains, locus YMR307W, strain GAS1, stronger effect = lower value 1.01 | S. cerevisiae deletion strains, locus YNL067W, strain RPL9B, stronger effect = lower value 0.983 | S. cerevisiae deletion strains, locus YNL071W, strain lat1, stronger effect = lower value 1.02 | S. cerevisiae deletion strains, locus YNL128W, strain TEP1, stronger effect = lower value 0.97 | S. cerevisiae deletion strains, locus YNL183C, strain NPR1, stronger effect = lower value 0.95 | S. cerevisiae deletion strains, locus YNL209W, strain ssb2, stronger effect = lower value 1.01 | S. cerevisiae deletion strains, locus YNL233W, strain BNI4, stronger effect = lower value 0.993 | S. cerevisiae deletion strains, locus YNL248C, strain rpa49, stronger effect = lower value 1.03 | S. cerevisiae deletion strains, locus YNL250W, strain rad50, stronger effect = lower value 0.981 | S. cerevisiae deletion strains, locus YNL271C, strain bni1, stronger effect = lower value 0.988 | S. cerevisiae deletion strains, locus YNL298W, strain CLA4, stronger effect = lower value 0.969 | S. cerevisiae deletion strains, locus YNL307C, strain MCK1, stronger effect = lower value 0.989 | S. cerevisiae deletion strains, locus YNL322C, strain KRE1 (second series), stronger effect = lower value 1.01 | S. cerevisiae deletion strains, locus YNL322C, strain KRE1, stronger effect = lower value 0.99 | S. cerevisiae deletion strains, locus YNR049C, strain mso1, stronger effect = lower value 1 | S. cerevisiae deletion strains, locus YNR052C, strain pop2, stronger effect = lower value 0.995 | S. cerevisiae deletion strains, locus YOL012C, strain htz1 1.07 | S. cerevisiae deletion strains, locus YOL147C, strain pex11, stronger effect = lower value 0.979 | S. cerevisiae deletion strains, locus YOR001W, strain rrp6, stronger effect = lower value 1.02 | S. cerevisiae deletion strains, locus YOR061W, strain CKA2, stronger effect = lower value 0.97 | S. cerevisiae deletion strains, locus YOR069W, strain VPS5, stronger effect = lower value 0.994 | S. cerevisiae deletion strains, locus YOR070C, strain gyp1, stronger effect = lower value 0.996 | S. cerevisiae deletion strains, locus YOR080W, strain dia2, stronger effect = lower value 1 | S. cerevisiae deletion strains, locus YOR083W, strain WHI5, stronger effect = lower value 1.02 | S. cerevisiae deletion strains, locus YOR106W, strain vam3, stronger effect = lower value 1.03 | S. cerevisiae deletion strains, locus YOR136W, strain idh2, stronger effect = lower value 1 | S. cerevisiae deletion strains, locus YOR144C, strain elg1, stronger effect = lower value 0.983 | S. cerevisiae deletion strains, locus YOR184W, strain ser1, stronger effect = lower value 0.995 | S. cerevisiae deletion strains, locus YOR231W, strain MKK1, stronger effect = lower value 0.987 | S. cerevisiae deletion strains, locus YOR265W, strain rbl2, stronger effect = lower value 1 | S. cerevisiae deletion strains, locus YOR270C, strain vph1, stronger effect = lower value 1.07 | S. cerevisiae deletion strains, locus YOR290C, strain snf2, stronger effect = lower value 0.971 | S. cerevisiae deletion strains, locus YOR316C, strain cot1, stronger effect = lower value 0.979 | S. cerevisiae deletion strains, locus YPL051W, strain arl3, stronger effect = lower value 1.02 | S. cerevisiae deletion strains, locus YPL078C, strain atp4, stronger effect = lower value 1.01 | S. cerevisiae deletion strains, locus YPL106C, strain sse1, stronger effect = lower value 1 | S. cerevisiae deletion strains, locus YPL240C, strain hsp82, stronger effect = lower value 1 | S. cerevisiae deletion strains, locus YPL256C, strain CLN2, stronger effect = lower value 0.984 | S. cerevisiae deletion strains, locus YPR119W, strain clb2, stronger effect = lower value 0.983 | S. cerevisiae deletion strains, locus YPR141C, strain kar3, stronger effect = lower value 0.972 | S. cerevisiae deletion strains, locus YPR163C, strain tif3, stronger effect = lower value 0.992 | S. cerevisiae deletion strains, locus YPR167C, strain met16, stronger effect = lower value 0.975 | S. cerevisiae deletion strains, strain wtn01, stronger effect = lower value 1.05 | S. cerevisiae strains, strain wild type, stronger effect = lower value 0.985
